# Screening data as filed in PubChem BioAssay.
# An excerpt weighted towards active compounds, which were near 3.2% of everything screened.
# TWEAK Fn14 block = inhibitors of TWEAK-Fn14 interaction signaling | inhibition, % at 10 µM | 2% of 360,000 active | AID 1159606 | TWEAK-stimulated Fn14 reporter cells, luciferase luminescence, 8 h; in the data active means inhibition above about 50%
# LGR2 antag = Drosophila LGR2 receptor signaling inhibition; inhibition, % at 9.99 µM; AID 720647; 0.35% of 380,000 active; HEK293 LGR2, CRE-luciferase, bursicon-stimulated, 4 h;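 active means drop in luminescence signal, shown as inhibition above about 50% in the replicate tests, limit read from the data, passing the limit was not always enough; inconclusive means probably only some replicates passing the limit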;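 further: agonist challenge used bursicon conditioned medium at about half maximal strength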
# PAX8 reporter = PAX8 transcriptional activity inhibition; RMG-I TPO-luciferase reporter, SteadyGlo, 24 h; inhibition, % at 12.6 µM; 1.2% of 360,000 active; AID 652154;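 active means mean replicate inhibition at least 60% with every replicate also reaching 60%; inconclusive means only one of the two criteria is met; inactive means mean below 60% and not all replicates reaching 60%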;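 further: luciferase light reporting Pax8 driven TPO promoter activity; plate controls were median of neutral control wells for no effect and mitoxantrone controls for full effect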
# EBV LMP1 NFkB = inhibitors of Epstein-Barr LMP1-induced NF-kappaB reporter. 0.69% of 350,000 active. LMP1-induced NF-kappaB luciferase reporter cells, luminescence. inhibition, % at 12.5 µM; in the data active means inhibition above about 41%; inconclusive means no clear call, values can overlap the other calls;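 further: 0% = neutral control wells and 100% = reference inhibitor control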
# EWS-Fli block = blocks EWS/Fli oncoprotein-driven transcription; inhibition, % at 12.6 µM; A673 NR0B1-luciferase reporter, viability-normalised; 0.67% of 350,000 active;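 active means mean inhibition of at least 50% after viability correction, with every replicate also passing that limit; inconclusive means mean reaches 50% but only one of two replicates passes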;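 further: firefly luciferase signal divided by Alamar Blue viability fluorescence both relative to DMSO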
# TROY signal inh = inhibitors of TROY-dependent NF-kB signaling; Q293 LMP1-TROYcd NF-kB luciferase reporter, 4 h; inhibition, % at 10 µM; 0.98% of 360,000 active;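 active means compounds whose plate-normalised and pattern-corrected inhibition of the luciferase reporter signal at the single screening dose is 50% or more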
# An asterisk follows results filed as active; ? = inconclusive; . = no result given.
SMILES,TWEAK Fn14 block,LGR2 antag,PAX8 reporter,EBV LMP1 NFkB,EWS-Fli block,TROY signal inh
O=C(NNC(=S)NC1CCCCC1)c1sc2ccccc2c1Cl,10.3,-2.7,-25.0,6.3,-11.5,76.3*
COc1ccc(C(=O)Nc2ccc(Cl)c(S(=O)(=O)Nc3ccccc3OC)c2)cc1,80.5*,11.0,-5.0,13.4,.,52.7*
CC(C)Cn1c(N)c(C(=O)NCC2CCCO2)c2nc3ccccc3nc21 (stereo not given),6.3,.,.,0.8,.,50.7*
CCc1ccc(-c2csc(NC(=O)c3cccnc3)n2)cc1,60.9*,26.4,-17.2,12.7,.,20.9
CN(C)S(=O)(=O)c1cccc(NC(=S)NC23CC4CC(CC(C4)C2)C3)c1,62.5*,-7.3,-1.2,8.5,1.2,9.1
CCOC(=O)CCSc1nc(N2CCOCC2)c2c(c1C#N)CC(C)(C)OC2,-25.2,-4.1,18.9,63.3*,10.9,-13.7
COc1ccccc1C(NC(C)=O)c1cc(Cl)c2cccnc2c1O (stereo not given),-3.0,11.8,48.2,31.2,10.7,-8.4
Cc1noc(C)c1NC(=O)Nc1ccc2c(c1)C(=O)N([C@@H](C)CO)C[C@@H](C)[C@@H](CN(C)C(=O)Cc1ccccc1)OCCCC[C@@H](C)O2,.,-13.1,-10.8,.,0.1,.
O=C(CSC(=S)N1CCCCC1)c1ccccc1,72.1*,67.3*,-40.8,5.4,63.8*,50.1*
CNC(=O)C[C@@H]1CC[C@H]2[C@H](COc3ccc(NC(=O)NCc4ccccc4)cc3C(=O)N2C)O1,.,-9.4,-26.9,.,6.1,.
COc1ccccc1-c1ccc2c(c1)[C@H]1[C@H](CCN1C(=O)CN1CCOCC1)[C@H](CO)N2C,.,-7.8,-69.0,.,-54.1,.
CCC(=O)N(C)C[C@@H]1Oc2cc(-c3ccccc3F)ccc2S(=O)(=O)N([C@@H](C)CO)C[C@@H]1C,.,-7.1,.,.,-1.2,.
CO[C@@H]1CN(C)C(=O)c2ccc(NS(C)(=O)=O)cc2OC[C@@H](C)N(Cc2cccnc2)C[C@H]1C,.,5.5,.,.,7.1,.
O=C(Nc1nc2ccccc2[nH]1)c1ccccc1,79.0*,.,.,6.2,.,40.5
OCC1CCCN(C(=S)Nc2ccc(OC(F)F)cc2)C1 (stereo not given),1.5,.,135.6*,-9.1,-44.2,-14.1
CC(=O)Nc1ccc(NC2=C/C(=N/S(=O)(=O)c3cccs3)c3ccccc3C2=O)cc1,98.9*,97.8*,83.3*,2.2,18.0,66.6*
CCCCc1c(-c2ccccc2OC)ncn1Cc1ccc(C)cc1,.,26.6,61.3*,.,35.1,.
COc1ccccc1C(=O)Nc1ccccc1N1CCOCC1,-4.5,-13.1,.,1.5,.,-20.2
C[C@@H]1CN([C@H](C)CO)C(=O)c2cc(C#CC3CC3)cnc2O[C@H]1CN(C)C(=O)C1CCCCC1,.,2.3,.,.,-0.3,.
COCCNC(=O)C[C@@H]1CC[C@@H]2[C@H](COc3ccc(NS(=O)(=O)c4ccc(Cl)cc4)cc3C(=O)N2C)O1,.,-11.9,5.5,.,-3.2,.
CC(C)(C)[C@H]1C=C(C(=O)Nc2ccccc2)O[C@@H](OCCCCO)C1,83.8*,-34.7,-132.9,6.4,1.8,83.8*
COc1cccc(OCc2ccc(C(=O)NCC3CCCO3)cc2)c1 (stereo not given),62.8*,31.3,3.6,7.6,.,52.5*
COc1cc(C(=O)/C=C/c2cccnc2)c([N+](=O)[O-])cc1OC,35.8,63.7*,94.1*,18.3,37.8,16.4
CN(C)c1ccc(-c2nc3ccccn3c2/N=C/c2ccc(Br)cc2)cc1,65.4*,?,-13.1,38.5,27.7,22.1
COc1ccc(NC(=O)c2sc3ncnc(N4CCN(c5ccccn5)CC4)c3c2C)cc1Cl,75.8*,26.4,39.4,44.0*,-10.2,22.0
SMILES,TWEAK Fn14 block,LGR2 antag,PAX8 reporter,EBV LMP1 NFkB,EWS-Fli block,TROY signal inh
COc1ccc(NC(=O)Nc2ccc3c(c2)C(=O)N([C@@H](C)CO)C[C@@H](C)[C@H](CN(C)C(=O)Nc2ccc(C(F)(F)F)cc2)OCCCC[C@@H](C)O3)cc1,.,14.6,-11.9,.,-2.4,.
Cc1noc(C)c1NC(=O)Nc1ccc2c(c1)C(=O)N([C@H](C)CO)C[C@H](C)[C@H](CN(C)C(=O)Nc1cccc3ccccc13)OCCCC[C@H](C)O2,.,-0.2,0.9,.,-2.7,.
COc1ccc(OC)c(-n2c(N)c(C(=O)NCC3CCCO3)c3nc4ccccc4nc32)c1 (stereo not given),8.4,.,.,-4.6,.,-3.5
Brc1ccc(N/N=C(/N=Nc2nn[nH]n2)c2ccccc2)cc1,27.6,-8.8,54.8,58.3*,-14.4,-45.8
O=C(CCS(=O)(=O)c1ccc(Cl)cc1)Nc1nccs1,4.9,-16.7,47.8,-8.4,-4.2,56.7*
COc1ccc(NC(=O)c2cc3c(-c4ccc(OC)c(OC)c4)nn(C)c3s2)cc1OC,58.4*,.,.,13.3,.,-50.5
Cc1ccc(-c2noc(-c3ccccc3F)n2)cc1,6.8,-13.7,-65.1,-34.6,4.4,-37.4
CO[C@@H]1CC[C@@H]2CCN(C)C(=O)[C@H](C)N(C)C(=O)c3cc(C#N)ccc3OC[C@H]1O2,.,-0.8,11.3,.,3.0,.
COc1ccc(C(c2sc3nc(C)nn3c2O)N2CCC(C(N)=O)CC2)cc1OC (stereo not given),3.8,0.1,-3.0,71.8*,-1.1,13.6
COCC(=O)N(C)C[C@H]1Oc2cc(C#C[C@@H](C)O)ccc2S(=O)(=O)N([C@@H](C)CO)C[C@H]1C,.,0.8,.,.,-1.9,.
Cc1cc(Cl)c2ccc3ccccc3c2n1,-2.6,18.3,-2.2,-2.4,-2.2,-15.9
COc1cccc(/C=N/NC(=O)c2ccc(=O)n(C)c2)c1OC,7.2,-19.6,25.1,0.4,5.9,5.4
O=C(Oc1c(CN2CCOCC2)cc(Cl)c2cccnc12)c1ccc(F)cc1,33.5,.,.,58.4*,.,16.8
O=C(O)CSc1ncnc2scc(-c3ccc(Br)cc3)c12,11.3,-0.6,-8.3,-0.2,2.3,14.7
CCC(=O)Nc1ccc2c(c1)C(=O)N(C)C[C@H](OC)[C@@H](C)CN(C(=O)c1ccccn1)[C@@H](C)CO2,.,-11.2,2.6,.,0.0,.
C[C@@H]1CN([C@@H](C)CO)C(=O)c2cc(NC(=O)Nc3ccc(C(F)(F)F)cc3)ccc2O[C@@H]1CN(C)C(=O)Nc1ccc2c(c1)OCO2,.,-28.2,.,.,-10.0,.
CN1c2ccc(-c3cccc(F)c3)cc2[C@@H]2[C@@H](CCN2C(=O)Cc2ccccc2)[C@@H]1CO,.,8.6,75.1*,.,1.6,.
Cn1nc(-c2ccccc2)cc1NC(=O)c1ccccc1,-1.8,-21.6,-38.1,-6.8,-7.9,-55.9
Cc1ccc(S(=O)(=O)Nc2ccc3c(c2)C(=O)N([C@H](C)CO)C[C@@H](C)[C@@H](CN(C)C(=O)Cc2ccccc2)OCCCC[C@@H](C)O3)cc1,.,13.2,1.0,.,6.3,.
Oc1ccc(C[C@H]2CN([C@@H](Cc3ccc(O)cc3)CN3CCC[C@@H]3CN3C(=S)NC[C@@H]3Cc3ccccc3)C(=S)N2CCc2ccccc2)cc1,11.3,22.8,22.0,.,31.2,19.1
